The record followed here is the supplement of paper PMC11624193, “Coupling cellular drug-target engagement to downstream pharmacology with CeTEAM” (Nature Communications, 2024).

The experiment concerns the target PARP1 L713F-nLuc biosensor (HCT116) (UniProt P09874). Briefly: PARP1 L713F-nLuc/akaLuc ratio relative to DMSO control (biosensor stabilization) (fold change); higher = more PARP1 biosensor stabilization (target engagement / stabilizer), active = hit call of the paper. Particulars: stock concentration (mM; final µM = stock mM x 1): 2; 24 h.

Molecules are shown by their SMILES. Values without a mark were called inactive.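 Rule for the calls: active = log2 fold change beyond 2 SD from the library mean after excluding viability outliers; inactive = within 2 SD.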

Sequence of PARP1 L713F-nLuc biosensor (HCT116) (P09874 whole entry L713F, looked up): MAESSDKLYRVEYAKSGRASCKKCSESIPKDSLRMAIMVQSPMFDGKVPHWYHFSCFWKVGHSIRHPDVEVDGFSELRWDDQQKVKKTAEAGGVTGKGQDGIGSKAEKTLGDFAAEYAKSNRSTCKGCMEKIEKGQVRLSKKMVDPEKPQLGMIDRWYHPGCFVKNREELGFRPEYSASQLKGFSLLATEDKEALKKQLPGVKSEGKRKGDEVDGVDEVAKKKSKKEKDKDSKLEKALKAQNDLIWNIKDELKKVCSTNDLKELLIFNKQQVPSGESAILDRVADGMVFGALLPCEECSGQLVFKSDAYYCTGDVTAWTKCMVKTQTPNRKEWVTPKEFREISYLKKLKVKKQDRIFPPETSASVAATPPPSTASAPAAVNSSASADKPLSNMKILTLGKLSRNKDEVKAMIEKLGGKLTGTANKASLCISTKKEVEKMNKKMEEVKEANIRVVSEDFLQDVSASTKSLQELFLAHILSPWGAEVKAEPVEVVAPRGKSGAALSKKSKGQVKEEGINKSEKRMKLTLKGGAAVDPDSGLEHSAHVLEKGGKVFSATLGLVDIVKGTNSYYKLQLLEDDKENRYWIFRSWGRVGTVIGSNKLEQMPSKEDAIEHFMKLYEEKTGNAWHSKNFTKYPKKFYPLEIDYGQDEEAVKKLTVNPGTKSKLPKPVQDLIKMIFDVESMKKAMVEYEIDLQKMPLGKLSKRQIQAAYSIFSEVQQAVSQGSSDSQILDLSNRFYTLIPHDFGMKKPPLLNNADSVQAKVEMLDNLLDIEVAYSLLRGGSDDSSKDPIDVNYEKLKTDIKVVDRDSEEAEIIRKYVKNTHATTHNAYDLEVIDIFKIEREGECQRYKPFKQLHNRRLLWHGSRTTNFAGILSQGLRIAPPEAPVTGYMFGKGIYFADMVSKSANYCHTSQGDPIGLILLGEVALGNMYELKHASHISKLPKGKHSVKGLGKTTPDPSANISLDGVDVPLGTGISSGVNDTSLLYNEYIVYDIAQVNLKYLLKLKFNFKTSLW

As for `CC(=O)c1c(O)c(C)c(O)c(Cc2c(O)c3c(c(C(=O)/C=C/c4ccccc4)c2O)OC(C)(C)C=C3)c1O` [Rottlerin], the “PARP1 L713F-nLuc/akaLuc ratio” value was 0.628.
